Reference: PubChem BioAssay (Tox21)
Records with an inconclusive call do not appear. The source made the active and inactive calls. Unless noted, calls come from the whole dose curve; as a rule, active = well fitted curve in the direction sought with a large enough effect in the repeat runs; inconclusive = weak or mixed curves; inactive = no such curve, though single readings can be large; an effect the other way counts as inactive or inconclusive.

Experiments:
[1] = qHTS assay to identify small molecule agonists or antagonists of the thyroid stimulating hormone receptor (TSHR) signaling pathway - wild type cell line counter screen (AID 1259384; calls by dose curve)
Outline: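 Wild-type HEK293 cells were plated 18 h at 37 C/5% CO2, pin-dosed with compound plus Ro20-1724 medium, held 30 min at room temperature, then given cAMP-d2 and anti-cAMP-cryptate; fluorescence was read after 1 h. Fifteen concentrations, triplicate.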

[2] = target: Thyrotropin receptor (Homo sapiens) (UniProt P16473); assay: qHTS assay to identify small molecule antagonists of the thyroid stimulating hormone receptor (TSHR) signaling pathway (AID 1259385; calls by dose curve; note: nearly all actives have a fitted effect of over 20% in size)
Thyrotropin receptor (Homo sapiens), sequence (P16473 whole entry, looked up): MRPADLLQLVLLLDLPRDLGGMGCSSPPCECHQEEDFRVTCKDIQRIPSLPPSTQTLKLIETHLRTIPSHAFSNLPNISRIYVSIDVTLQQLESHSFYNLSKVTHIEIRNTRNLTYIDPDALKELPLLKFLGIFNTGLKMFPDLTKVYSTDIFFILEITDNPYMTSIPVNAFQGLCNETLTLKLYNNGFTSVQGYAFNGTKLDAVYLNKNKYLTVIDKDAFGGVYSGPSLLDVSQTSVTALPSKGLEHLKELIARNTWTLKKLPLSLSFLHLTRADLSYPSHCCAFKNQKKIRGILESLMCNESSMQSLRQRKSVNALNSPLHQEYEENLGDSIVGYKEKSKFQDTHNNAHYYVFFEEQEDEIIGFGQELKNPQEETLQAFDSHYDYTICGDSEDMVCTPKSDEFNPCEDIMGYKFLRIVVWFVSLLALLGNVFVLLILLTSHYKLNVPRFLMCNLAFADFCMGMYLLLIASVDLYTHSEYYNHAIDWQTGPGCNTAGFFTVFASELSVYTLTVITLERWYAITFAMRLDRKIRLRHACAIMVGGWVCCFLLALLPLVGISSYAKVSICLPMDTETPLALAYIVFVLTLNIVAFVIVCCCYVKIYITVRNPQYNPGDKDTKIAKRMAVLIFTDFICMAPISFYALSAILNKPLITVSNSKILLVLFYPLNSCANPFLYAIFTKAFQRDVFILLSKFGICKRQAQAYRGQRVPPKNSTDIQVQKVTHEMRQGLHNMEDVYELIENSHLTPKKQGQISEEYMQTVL
Outline: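 TSHR-HEK293 cells were plated and held 18 h at 37C/5% CO2, then given compound plus Ro20-1724 and stimulated with TSH at 1.5 ng/mL final. After 30 min at room temperature, cAMP was detected with cAMP-d2/anti-cAMP-cryptate (1 h) by fluorescence.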

[3] = qHTS assay to identify small molecule agonists of the estrogen receptor alpha (ER-alpha) signaling pathway in the presence of an antagonist - cell viability counter screen (AID 1259386);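 note: series mostly up to about 92 µM; cells exposed to compounds for 22 h at 37 °C before the viability read; nearly all actives have a fitted effect of over 30% in size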
Outline: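 VM7Luc4E2, stripped-serum pre-culture 5 d; 24hr plating; +ICI-182,780 10.0nM final; cpds 15 conc, 22hr, 37C/5% CO2; CellTiter-Fluor added at 21hr, fluorescence 1hr later.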

[4] = target: Progesterone receptor (Homo sapiens) (UniProt P06401); assay: qHTS assay to identify small molecule agonists of the progesterone receptor (PR) signaling pathway (AID 1346784; calls by dose curve; note: nearly all actives have a fitted effect of over 30% in size)
Progesterone receptor (Homo sapiens), sequence (P06401 whole entry, looked up): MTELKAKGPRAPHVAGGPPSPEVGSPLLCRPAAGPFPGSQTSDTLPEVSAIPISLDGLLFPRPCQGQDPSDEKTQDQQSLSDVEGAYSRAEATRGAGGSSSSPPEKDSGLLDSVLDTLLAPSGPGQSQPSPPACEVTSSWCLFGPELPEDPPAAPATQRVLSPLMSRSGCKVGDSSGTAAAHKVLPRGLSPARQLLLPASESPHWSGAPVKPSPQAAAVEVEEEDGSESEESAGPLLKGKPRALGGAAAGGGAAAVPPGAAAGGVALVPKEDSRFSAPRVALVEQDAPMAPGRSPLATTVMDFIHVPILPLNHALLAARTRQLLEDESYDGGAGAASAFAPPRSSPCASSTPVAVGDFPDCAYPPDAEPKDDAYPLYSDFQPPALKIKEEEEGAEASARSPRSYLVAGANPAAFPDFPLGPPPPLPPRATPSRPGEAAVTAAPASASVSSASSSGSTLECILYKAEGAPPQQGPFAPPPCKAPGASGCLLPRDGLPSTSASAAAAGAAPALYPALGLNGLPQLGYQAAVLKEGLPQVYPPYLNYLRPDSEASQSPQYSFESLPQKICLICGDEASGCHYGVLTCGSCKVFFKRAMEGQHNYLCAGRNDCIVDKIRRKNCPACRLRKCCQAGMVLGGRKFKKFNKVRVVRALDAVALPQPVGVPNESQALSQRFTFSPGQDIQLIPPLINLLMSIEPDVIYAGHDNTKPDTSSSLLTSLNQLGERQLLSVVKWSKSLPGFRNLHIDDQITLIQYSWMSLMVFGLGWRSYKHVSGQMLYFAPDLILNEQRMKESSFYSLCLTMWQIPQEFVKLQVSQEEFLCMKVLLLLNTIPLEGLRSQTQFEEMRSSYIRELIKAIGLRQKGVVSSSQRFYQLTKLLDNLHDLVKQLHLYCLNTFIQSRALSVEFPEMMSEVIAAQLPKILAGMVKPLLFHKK
Outline: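 Reporter assay, GripTite PR-UAS-bla HEK 293T cells: 16 hr exposure to DMSO-dissolved compounds at 37C, 5% CO2, in steroid-depleted (2% charcoal-stripped FBS) medium; beta-lactamase measured by FRET fluorescence.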

[5] = target: Progesterone receptor (Homo sapiens) (UniProt P06401); assay: qHTS assay to identify small molecule antagonists of the progesterone receptor (PR) signaling pathway (AID 1346795; active = well fitted inhibition curve with a large enough effect in the signal ratio in the repeat runs, not every such curve was filed as active; the % refers to the signal ratio)
Outline: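 Stimulus R5020 at 1 nM final; cells HEK293T PR-UAS-bla; medium with 2% charcoal-stripped FBS; compound exposure 16 hr at 37C, 5% CO2; detection by FRET beta-lactamase substrate, 2 hr, room temperature.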

[6] = qHTS assay to identify small molecule antagonists of the progesterone receptor (PR) signaling pathway - cell viability counter screen (AID 1346798); note: series mostly up to about 92 µM; nearly all actives have a fitted effect of over 50% in size
Outline: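 In the same plates used for the beta-lactamase readout, cell viability of compound- and R5020-treated PR-UAS-bla HEK293T cells (16 hr, 37C) was assessed by CellTiter-Glo luminescence.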

[7] = qHTS assay to identify small molecule agonists of the progesterone receptor (PR) signaling pathway - cell viability counter screen (AID 1346799; calls by dose curve; note: nearly all actives have a fitted effect of over 45% in size)
Outline: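 Multiplexed viability read: CellTiter-Glo luminescence, 30 min RT, following LiveBLAzer FRET measurement on PR-UAS-bla HEK293T cells exposed to compounds 16 hr.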

[8] = qHTS assay to identify small molecule antagonists of the TGF-beta/Smad signaling pathway - cell viability counter screen (AID 1346824); note: nearly all actives have a fitted effect of over 50% in size
Outline: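 SBE-bla HEK 293T cells were plated overnight at 37 C, then given compounds in DMSO plus TGF-beta1 (added as 0.25 ng/mL solution) for 5 hr. After the bla read, CellTiter-Glo was added to the same wells and luminescence read after 30 min at room temperature.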

[9] = qHTS assay to identify small molecule agonists of the TGF-beta/Smad signaling pathway - cell viability counter screen (AID 1346829); note: top concentration of the series differs between compounds; nearly all actives have a fitted effect of over 45% in size
Outline: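 After overnight seating at 37 C and 5% CO2, reporter cells got compounds for 5 hr and FRET substrate for 2 hr; cell viability then came from CellTiter-Glo luminescence.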

[10] = Human pregnane X receptor (PXR) small molecule agonists, qHTS cell viability counter screen (AID 1346977); note: nearly all actives have a fitted effect of over 50% in size
Outline: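 In each well, the PXR reporter HepG2 line was checked for viability: CellTiter-Fluor reagent added 23hr post-dosing, fluorescence read after 1hr incubation at 37C.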

[11] = Caspase-3/7 induction in HepG2 cells by small molecules, qHTS assay (AID 1346978); note: nearly all actives have a fitted effect of over 15% in size
Outline: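 Wild-type HepG2 cells (2,000/well) were settled 5 h at 37 C, 5% CO2, then exposed to compounds in DMSO for 17 h. Caspase-3/7 activity was read by luminescence 30 min after adding Caspase-Glo 3/7 reagent at room temperature.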

[12] = Caspase-3/7 induction in CHO-K1 cells by small molecules, qHTS cell viability counter screen (AID 1346979); note: nearly all actives have a fitted effect of over 35% in size
Outline: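 Following a 5hr settling period, CHO-K1 cells at 1,500 per well received DMSO-dissolved compounds. Cell viability was quantified 16hr later by CellTiter-Fluor fluorescence, measured after 1hr with reagent at 37C.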

[13] = Caspase-3/7 induction in CHO-K1 cells by small molecules, qHTS assay (AID 1346980); note: nearly all actives have a fitted effect of over 15% in size
Outline: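 Wild-type cells were seeded at 1,500 per well and settled 5 hr at 37 C, 5% CO2, then exposed to DMSO-dissolved compounds for 17 hr. Caspase-Glo 3/7 reagent was added, and luminescence was read after 30min at room temperature.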

[14] = Caspase-3/7 induction in HepG2 cells by small molecules, qHTS cell viability counter screen (AID 1346981); note: series mostly up to about 92 µM; nearly all actives have a fitted effect of over 30% in size
Outline: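 HepG2, WT, 2,000 cells/well; 5 hr pre-incubation 37 C/5% CO2; compound pin-transferred from DMSO; 16 hr exposure; CellTiter-Fluor, 1 hr; fluorescence read.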

[15] = target: Nuclear receptor subfamily 1 group I member 2 (Homo sapiens) (UniProt O75469); assay: Human pregnane X receptor (PXR) small molecule agonists, qHTS assay (AID 1346982); note: nearly all actives have a fitted effect of over 35% in size; note: potency is the fitted concentration of half-maximal effect
Nuclear receptor subfamily 1 group I member 2 (Homo sapiens), sequence (O75469 whole entry, looked up): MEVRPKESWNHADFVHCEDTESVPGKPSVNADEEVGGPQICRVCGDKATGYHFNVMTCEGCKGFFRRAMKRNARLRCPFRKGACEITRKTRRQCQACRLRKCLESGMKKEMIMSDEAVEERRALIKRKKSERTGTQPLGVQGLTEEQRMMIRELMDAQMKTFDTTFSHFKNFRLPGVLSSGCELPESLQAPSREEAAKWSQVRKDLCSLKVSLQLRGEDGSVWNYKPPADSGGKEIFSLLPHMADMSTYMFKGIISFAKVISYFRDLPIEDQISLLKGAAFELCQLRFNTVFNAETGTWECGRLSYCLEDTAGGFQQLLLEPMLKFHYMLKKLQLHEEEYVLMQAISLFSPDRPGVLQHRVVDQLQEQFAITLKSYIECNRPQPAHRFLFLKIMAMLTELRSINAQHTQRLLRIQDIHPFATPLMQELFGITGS
Outline: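 Luciferase signal from ONE-Glo (30 min, room temperature) measured activation of hPXR-driven CYP3A4 reporter expression in PXR-Luc HepG2 cells treated with compounds for 24 hr at 37 C.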

[16] = qHTS assay to identify small molecule agonists of the TGF-beta/Smad signaling pathway (AID 1346859; active = well fitted activation curve with a large enough effect in the signal ratio in the repeat runs, not every such curve was filed as active; the % refers to the signal ratio; note: series mostly up to about 77 µM)
Outline: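 Screening used HEK 293T SBE-bla cells at 4,000/well. Test agents: 5 hr, 37 C. Detection: FRET substrate, 2 hr RT, then excitation 405 nm with emissions at 460 and 530 nm.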

[17] = target: Thyrotropin-releasing hormone receptor (Homo sapiens) (UniProt P34981); assay: qHTS assay to identify small molecule antagonists of the thyrotropin-releasing hormone receptor (TRHR) signaling pathway (AID 1346877; active = well fitted inhibition curve with a large enough effect in the repeat runs, not every such curve was filed as active; note: series mostly up to about 51 µM)
Thyrotropin-releasing hormone receptor (Homo sapiens), sequence (P34981 whole entry, looked up): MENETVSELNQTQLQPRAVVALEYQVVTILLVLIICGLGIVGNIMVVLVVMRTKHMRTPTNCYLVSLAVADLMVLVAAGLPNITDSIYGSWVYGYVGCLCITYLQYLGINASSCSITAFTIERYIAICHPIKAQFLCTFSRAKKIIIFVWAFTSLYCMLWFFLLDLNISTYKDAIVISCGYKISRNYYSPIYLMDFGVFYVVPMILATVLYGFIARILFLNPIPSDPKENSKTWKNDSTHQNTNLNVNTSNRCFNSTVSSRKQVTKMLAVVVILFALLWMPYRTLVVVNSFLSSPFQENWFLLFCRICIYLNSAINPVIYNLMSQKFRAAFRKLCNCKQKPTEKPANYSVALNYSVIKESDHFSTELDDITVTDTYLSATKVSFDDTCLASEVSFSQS
Outline: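 Intracellular calcium fluorescence, read kinetically every second over 3 min, reports TRH-evoked signalling in HEK293 cells carrying TRHR. Test compounds were added 5 min ahead of a 1 nM TRH challenge.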

[18] = target: Thyrotropin-releasing hormone receptor (Homo sapiens) (UniProt P34981); assay: qHTS assay to identify small molecule agonists of the thyrotropin-releasing hormone receptor (TRHR) signaling pathway (AID 1346891; calls by dose curve; note: series mostly up to about 58 µM)
Outline: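 Readout was intracellular calcium fluorescence in TRHR-Hek293 cells. Cells were incubated 18 h, dye-loaded 2 h at 37 °C, and treated with compound in agonist mode.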

[19] = target: Nuclear receptor subfamily 1 group I member 2 (Rattus norvegicus) (UniProt Q9R1A7); assay: Rat pregnane X receptor (rPXR) activation by small molecules, qHTS assay (AID 1346983); conditions: rPXR luciferase reporter cells, One-Glo luminescence, 24 h; max activation: active compounds read high; note: nearly all actives have a fitted effect of over 20% in size
Nuclear receptor subfamily 1 group I member 2 (Rattus norvegicus), sequence (Q9R1A7 whole entry, looked up): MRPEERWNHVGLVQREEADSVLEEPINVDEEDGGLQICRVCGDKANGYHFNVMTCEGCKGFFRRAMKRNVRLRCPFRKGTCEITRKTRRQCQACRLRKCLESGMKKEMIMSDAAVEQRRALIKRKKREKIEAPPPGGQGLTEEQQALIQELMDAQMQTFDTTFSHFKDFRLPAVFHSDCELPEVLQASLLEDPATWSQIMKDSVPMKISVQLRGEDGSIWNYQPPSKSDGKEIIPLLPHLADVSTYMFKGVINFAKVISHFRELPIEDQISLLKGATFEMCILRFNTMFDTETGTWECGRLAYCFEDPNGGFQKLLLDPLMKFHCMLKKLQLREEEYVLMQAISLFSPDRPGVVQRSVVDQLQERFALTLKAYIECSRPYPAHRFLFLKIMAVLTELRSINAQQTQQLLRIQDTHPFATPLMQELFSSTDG
Outline: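 Cell-based rPXR luciferase reporter assay, 2,000 cells per well, rested 5hr at 37 C before compound addition in DMSO, then 24 hr at 37 C. One-Glo reagent was added and luminescence read after 30 min at room temperature.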
% is set by controls: 0 for no effect and ±100 for the full control effect.

CCCCCCCCC1CO1 (centres undefined)
inactive: outcome [1] | outcome [2] | outcome [3] | Potency [4] | Potency [5] | outcome [6] | Potency [7] | outcome [8] | outcome [9] | outcome [10] | outcome [11] | Potency [12] | outcome [13] | outcome [14]
active: Potency [15] 55.7 µM

O=C(c1ccccc1)c1cccc(O)c1
inactive: outcome [1] | outcome [2] | outcome [3] | Potency [4] | Potency [7] | outcome [8] | outcome [16] | outcome [17] | Potency [18] | outcome [10] | outcome [11] | Potency [12] | outcome [13] | outcome [14]
active: Potency [15] 55.3 µM

NC[C@H]1O[C@H](O[C@H]2[C@H](O)[C@@H](O[C@H]3O[C@H](CO)[C@@H](O)[C@H](N)[C@H]3O)[C@H](N)C[C@@H]2N)[C@H](N)[C@@H](O)[C@@H]1O
inactive: cAMP activity change [1] 2.25% [at 18.9 µM] | activity change, negative = inhibition [2] 4.59% [at 19 µM] | activity change, negative = cytotoxicity [3] 10% [at 19 µM] | activation [4] -1.56% [at 19 µM] | activity change, negative = inhibition [5] 11.8% [at 18.9 µM] | activity change, negative = cytotoxicity [7] 1.42% [at 19 µM] | viability change, negative = cytotoxic [8] 6.71% [at 15.8 µM] | activity change, negative = cytotoxicity [9] -5.22% [at 15.8 µM] | activation [16] 3.2% [at 15.8 µM] | activity, negative = inhibition [17] -3.11% [at 10.5 µM] | activation [18] -0.0664% [at 11.8 µM] | activity change, negative = cytotoxicity [10] 11% [at 19 µM] | caspase activation [11] -1.91% [at 19 µM] | activity change, negative = cytotoxicity [12] 1.7% [at 19 µM] | caspase-3/7 activation [13] -0.57% [at 19 µM] | activity change, negative = cytotoxicity [14] 0.336% [at 19 µM] | activation [15] -6.93% [at 19 µM]

O=C(O)P(=O)(O)O
inactive: outcome [1] | outcome [2] | outcome [3] | Potency [4] | outcome [6] | outcome [16] | outcome [17] | Potency [18] | outcome [10] | Potency [12] | outcome [13] | outcome [14] | Potency [15] | max activation [19] -4.52%

CCCCCC(CC)OC(=O)CCCOc1ccc(Cl)cc1Cl (centres undefined)
inactive: outcome [1] | outcome [2] | outcome [3] | Potency [4] | Potency [5] | outcome [6] | Potency [7] | outcome [8] | outcome [16] | outcome [17] | Potency [18] | outcome [10] | outcome [11] | Potency [12] | outcome [13] | Potency [15]

CC(C)(C)NCC(O)COc1cccc2c1CCC(=O)N2 (centres undefined)
inactive: outcome [1] | outcome [2] | outcome [3] | Potency [4] | Potency [5] | outcome [6] | Potency [7] | outcome [8] | outcome [9] | outcome [16] | outcome [17] | Potency [18] | outcome [10] | outcome [11] | Potency [12] | outcome [13] | outcome [14] | max activation [19] -2.26%

CC(C)C(C)C
inactive: outcome [1] | outcome [2] | outcome [3] | Potency [4] | outcome [6] | Potency [7] | outcome [8] | outcome [9] | outcome [16] | outcome [10] | outcome [11] | Potency [12] | outcome [13] | outcome [14] | Potency [15]

CCCCCCC(=O)c1ccccc1
inactive: outcome [1] | outcome [2] | outcome [3] | Potency [4] | Potency [5] | outcome [6] | Potency [7] | outcome [8] | outcome [9] | outcome [16] | outcome [17] | Potency [18] | outcome [10] | Potency [12] | outcome [13] | outcome [14] | Potency [15]

Cc1ccc2ccccc2n1
inactive: outcome [1] | outcome [2] | outcome [3] | Potency [4] | outcome [6] | Potency [7] | outcome [8] | outcome [9] | outcome [16] | outcome [17] | Potency [18] | outcome [10] | outcome [11] | Potency [12] | outcome [13] | outcome [14] | Potency [15]
